From the supplement of paper PMC6555819

What was measured:
Test in all cases: PBM binding z-score (relative to random genomic background probes); higher = stronger binding; sequences stand for … in GC…GCGATTGACAGCGTAGAATGAAGG
[1] = system: RARb homodimer (NR concentration 270 nM)
Procedure, shortened: (§1)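 Ligand-free nuclear receptor dimers were bound for 1 h to custom Agilent 4×180K protein-binding microarrays. Detection used antibodies against each partner (one per run). Binding z-scores rest on regression-normalized fluorescence, with random background probes as the reference.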

[2] = system: RARg:RXRa (NR concentration 270 nM, RXRa partner concentration 90 nM)
Procedure, shortened: as §1

[3] = system: RARg homodimer (NR concentration 270 nM)
Procedure, shortened: as §1

[4] = system: RXRa DBDmut IVT, anti-RXR (DBD mutation: RXRa K156A/R161A, NR concentration 90 nM)
Procedure, shortened: as §1

[5] = system: RXRa homodimer (NR concentration 180 nM)
Procedure, shortened: as §1

[6] = system: THRa:RXRa (NR concentration 90 nM, RXRa partner concentration 90 nM)
Procedure, shortened: as §1

[7] = system: THRa homodimer (NR concentration 90 nM)
Procedure, shortened: as §1

[8] = system: VDR homodimer (NR concentration 270 nM)
Procedure, shortened: as §1

Row | Sequence | PBM binding z-score [1] | PBM binding z-score [2] | PBM binding z-score [3] | PBM binding z-score [4] | PBM binding z-score [5] | PBM binding z-score [6] | PBM binding z-score [7] | PBM binding z-score [8]
1 | GCATATAGGTACTACAAGGTGAAAGTCCGATTGT | 0.507 | 0.382 | 0.475 | 0.291 | 0.615 | 3.49 | 0.882 | 0.179
2 | CTCGAAAGGTCGGTTGAGGTGAGTCTACGGATAA | 2.36 | 2.73 | 2.99 | 1.03 | 2.34 | 5.01 | 1.58 | 0.44
3 | ACTCGGAGGACAAAGCTCAGAGCTACGCCAGTGA | -0.345 | 0.103 | 0.826 | 0.394 | -0.292 | 0.233 | -0.675 | -0.243
4 | CCGACTGGGGCATAAGGTTACAATAAGCCAGCCC | 1.61 | 1.66 | 1.08 | -0.313 | 1.18 | 1.95 | 0.977 | -0.296
5 | AGAACGAGGGCAATGAGTTGGTAGCACGGGTGGC | 0.799 | 0.857 | 1.09 | 1.47 | 0.619 | 0.555 | -0.125 | 1.98
6 | CAAACTAGGTCACCGGAAGATCAAAGTCCGCATG | 3.35 | 4.78 | 5.35 | 1.93 | 3.67 | 3.63 | 1.81 | 0.906
7 | CCTAGTTGGTCAGGACGTCACACACCGGATATGA | 0.767 | 0.464 | 0.776 | 0.386 | 0.296 | 0.673 | 1.03 | 0.558
8 | GTACCAAGGTGAATAGGCCGTTGATGAGTAGGCG | 0.865 | 0.98 | 0.694 | -0.306 | 0.633 | 1.16 | 0.224 | -0.141
9 | ATCTCTAGGTAAACTTCAGTGAAAGATCGATAGA | 0.191 | 0.307 | 0.513 | 0.168 | 0.222 | 0.667 | 0.466 | 0.34
10 | CAAAGTAGGTCAAAGGTCAAAGTCGAGCCAACCA | 5.32 | 8.87 | 7.72 | 3.17 | 10.4 | 4.54 | 1.22 | 3.8
11 | CCTGCTAGGTCAATGGTCAGGTAAAGCAGCTCGC | 2.93 | 3.45 | 4.27 | 1.52 | 2.28 | 2.65 | 1.34 | 0.248
12 | TGTCAAAGTTCCAAGGTAACGTAAGTATCCACAC | 0.222 | 0.298 | 0.719 | -0.251 | 0.443 | 1.72 | 1.09 | -0.0741
13 | TCGAGTAGGTTAGTCGGGGCGTTCAGCCAACATA | -0.146 | -0.702 | -0.632 | 0.213 | -0.538 | 0.808 | -0.254 | -0.484
14 | GATACAGAGTCAAGGCCAGAGTACGCGTATTGAT | 0.0594 | 0.0796 | 0.345 | -0.102 | 0.116 | 0.0889 | -0.438 | -0.0653
15 | CGTAAAAGTTCAAGGTAACGTAACAGAAAGCAGC | 3.55 | 4.73 | 5.27 | 4.27 | 3.81 | 2.92 | 1.17 | 2.67
16 | CCGACTGGGGCAAGCTTACCATAACGCACAGCCA | -0.00597 | 0.179 | 0.523 | 0.00515 | -0.0329 | -0.39 | -0.624 | -0.428
17 | CAAACTAGGTCACCGGAATGTCAAAGTCCGCATG | 4.04 | 5.43 | 5.46 | 1.81 | 3.7 | 3.71 | 2.04 | 0.883
18 | ACTAGCCGGCCAAGTTTGGGTCACTCAAACAAAG | 2.27 | 1.35 | 1.48 | -0.475 | 0.851 | 2.15 | 1.23 | 0.121
19 | AGAACGAGGTTACCAAAGATCAGGGAAACGCTTG | 0.645 | 1.94 | 1.91 | 0.737 | 2.66 | 2.31 | 0.23 | 0.242
20 | ATCTCTAGGTAAAGTTCAGTAAAAGATCGATAGA | 2.39 | 2.22 | 2.74 | 1.27 | 1.18 | 1.23 | 0.183 | 2.13
21 | CCTCGGAGGATAACAGGAGGTCAGAGCTGCCAGA | 2.61 | 2.32 | 2.11 | -0.476 | 1.73 | 2.4 | 0.791 | 0.96
22 | TCTATTAGTTGAATAGGGCAACCGAAACAGCGGA | 0.977 | 0.99 | 0.765 | 0.685 | 0.759 | 0.247 | -0.423 | -0.139
23 | CCGAGTAGGTTAAGGGGCATTCAGGCAACGGTGA | 1.56 | 1.08 | 0.926 | 0.277 | 1.43 | 1.32 | 0.369 | 0.685
24 | TCTAGTTGGTCAAATGTCACACACTCGAAATGCG | 1.64 | 1.73 | 1.78 | 1.24 | 1.68 | 0.653 | 0.677 | 0.702
25 | ACGGACAGGTGATGAAGGTAACTCAGGCTATCAT | 0.711 | 0.496 | 0.813 | 0.19 | 0.31 | 1.02 | 0.438 | 0.327
26 | CCTACTGGGCCAAAAAGGTCACTGATGCCGATAA | 4.56 | 4.77 | 4.86 | 0.0179 | 4.83 | 3.07 | 0.702 | 1.53
27 | TCATAGAGGTAATACAGGTGAAAGTCGGCATCTA | 0.233 | 0.441 | 0.488 | 1.01 | 1.16 | 1.4 | -0.345 | 0.0318
28 | CGAACTAGGTCATTGACAGTACAGTGAATAGTAA | 2.62 | 3.89 | 4.03 | 2.62 | 2.48 | 2.48 | 0.979 | 0.986
